Calls of active or inactive are those of the source.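 Rule for the calls, unless noted: active = normalized viability below 100% at a tested concentration; inactive = the rest.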
assay: chitosan synthesis blockers in C. neoformans – flow cytometry, Cibacron Brilliant Red staining (AID 1347148; call rule not given here;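 note: compound exposure lasted three days at 37 degrees C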); settings: Cryptococcus neoformans chitosan, stronger effect = lower value; at 10 µM unless noted

| SMILES | fold fluorescence |
| --- | --- |
| N[C@H]1CCc2cc(O)c(O)cc2C1 | 4.25 [at 279 µM] (inactive) |
| CC(CCC(=O)O)CC(C)CC(C)C(=O)/C=C(\O)C(C)CC(C)C/C=C/C(C)C(O)C(C)C(O)CC1CCC(C)(C2CCC(C)(C(C)O)O2)O1 (centres undefined) | 5.45 [at 70.5 µM] (inactive) |
| C/C1=C/C(=O)O[C@H]2C[C@H](CC[C@@H](C)/C=C\CC1)O[C@](O)([C@H]1CSC(=O)N1)C2 | 6.99 [at 126.4 µM] (inactive) |

assay: blockers of cellular phospholipid synthesis – cell-based, LOPAC library, screen 4, primary screen (AID 1347384; call rule not given here); settings: animal cells, phospholipid biosynthesis inhibition screen; at 10 µM

| SMILES | outcome |
| --- | --- |
| C[C@H]1C2Cc3ccc(O)cc3[C@@]1(C)CCN2CC1CC1 | inactive |
| [Cl][Pt].[NH2-].[NH2-].c1ccncc1 | inactive |
| N#CCCN | inactive |

assay: MELAS cybrid and Rieske KO viability enhancers – cell-based, MELAS cybrids, Rieske KO mouse fibroblasts, CellTiter-Glo, primary screen (AID 1508586;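 active = mean z-score across replicates of 1.96 or higher in either the MELAS or the Rieske mutant cell line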;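 note: z relative to plate mean and SD of compound and empty wells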); settings: MELAS cybrid survival, low glucose, CellTiter-Glo 48 h; stronger effect = higher value

| SMILES | z-score |
| --- | --- |
| CC(=O)O[C@H]1C[C@H](O[C@H]2[C@@H](O)C[C@H](O[C@H]3[C@@H](O)C[C@H](O[C@H]4CC[C@@]5(C)[C@H](CC[C@@H]6[C@@H]5C[C@@H](O)[C@]5(C)[C@@H](C7=CC(=O)OC7)CC[C@]65O)C4)O[C@@H]3C)O[C@@H]2C)O[C@H](C)[C@H]1O[C@@H]1O[C@H](CO)[C@@H](O)[C@H](O)[C@H]1O | 2.15 (active) |
| CCN(CC)C(C)C(=O)c1ccccc1 (centres undefined) | 0.648 (inactive) |
| COCCCOc1ccnc(CS(=O)c2nc3ccccc3[nH]2)c1C (centres undefined) | 1.01 (inactive) |
| CC[C@H](C)[C@H]1O[C@]2(C=C[C@@H]1C)C[C@@H]1C[C@@H](C/C=C(\C)C(O[C@H]3C[C@H](OC)C(O[C@H]4C[C@H](OC)[C@@H](O)[C@H](C)O4)[C@H](C)O3)[C@@H](C)/C=C/C=C3\CO[C@@H]4[C@H](O)C(C)=C[C@@H](C(=O)O1)[C@]34O)O2 (some centres undefined) | -1.19 (inactive) |
| C=CCC1(CC(C)C)C(=O)NC(=O)NC1=O | 0.0849 (inactive) |
| C=CC[C@]1(O)CC[C@H]2[C@@H]3CCC4=CC(=O)CCC4=C3C=C[C@@]21C | 0.712 (inactive) |
| CN1CCN(C(=O)OC2c3nccnc3C(=O)N2c2ccc(Cl)cn2)CC1 (centres undefined) | -0.0147 (inactive) |

same assay, conditions: Rieske KO mouse fibroblast survival, low glucose, CellTiter-Glo 72 h

| SMILES | z-score |
| --- | --- |
| CC(=O)O[C@H]1C[C@H](O[C@H]2[C@@H](O)C[C@H](O[C@H]3[C@@H](O)C[C@H](O[C@H]4CC[C@@]5(C)[C@H](CC[C@@H]6[C@@H]5C[C@@H](O)[C@]5(C)[C@@H](C7=CC(=O)OC7)CC[C@]65O)C4)O[C@@H]3C)O[C@@H]2C)O[C@H](C)[C@H]1O[C@@H]1O[C@H](CO)[C@@H](O)[C@H](O)[C@H]1O | 0.322 |
| CCN(CC)C(C)C(=O)c1ccccc1 (centres undefined) | -0.333 |
| COCCCOc1ccnc(CS(=O)c2nc3ccccc3[nH]2)c1C (centres undefined) | 0.105 |
| CC[C@H](C)[C@H]1O[C@]2(C=C[C@@H]1C)C[C@@H]1C[C@@H](C/C=C(\C)C(O[C@H]3C[C@H](OC)C(O[C@H]4C[C@H](OC)[C@@H](O)[C@H](C)O4)[C@H](C)O3)[C@@H](C)/C=C/C=C3\CO[C@@H]4[C@H](O)C(C)=C[C@@H](C(=O)O1)[C@]34O)O2 (some centres undefined) | 1.52 |
| C=CCC1(CC(C)C)C(=O)NC(=O)NC1=O | 0.0147 |
| C=CC[C@]1(O)CC[C@H]2[C@@H]3CCC4=CC(=O)CCC4=C3C=C[C@@]21C | 0.629 |
| CN1CCN(C(=O)OC2c3nccnc3C(=O)N2c2ccc(Cl)cn2)CC1 (centres undefined) | 0.36 |

assay: drug combination growth inhibition, ovarian cancer – cell-based, oncology-focused library, rucaparib conditional, profiling panel (AID 1508598); settings: patient-derived ovarian cancer cells, CellTiter-Glo viability, 144 h; at 0.000305 µM; OCI-C5x cells; with rucaparib 10 µM; stronger effect = lower value; 100% = cells with rucaparib alone

| SMILES | viability |
| --- | --- |
| C/C(=C\c1csc(C)n1)[C@H]1C[C@@H]2O[C@]2(C)CCC[C@H](C)[C@H](O)[C@@H](C)C(=O)C(C)(C)[C@H](O)CC(=O)O1 | 47% (active) |
| CC(C)[C@@]12O[C@@H]1[C@@H]1O[C@]13[C@]1(O[C@@H]1C[C@@H]1C4=C(CC[C@@]13C)C(=O)OC4)[C@@H]2O | 33.2% (active) |
| C/C(=C\c1csc(C)n1)[C@H]1C[C@@H]2O[C@@H]2CCC[C@H](C)[C@H](O)[C@@H](C)C(=O)C(C)(C)[C@H](O)CC(=O)O1 | 72.1% (active) |

same assay, conditions: patient-derived ovarian cancer cells, CellTiter-Glo viability, 144 h; at 0.000305 µM; OCI-C5x cells; without rucaparib; stronger effect = lower value

| SMILES | viability |
| --- | --- |
| C/C(=C\c1csc(C)n1)[C@H]1C[C@@H]2O[C@]2(C)CCC[C@H](C)[C@H](O)[C@@H](C)C(=O)C(C)(C)[C@H](O)CC(=O)O1 | 25.7% (active) |
| CC(C)[C@@]12O[C@@H]1[C@@H]1O[C@]13[C@]1(O[C@@H]1C[C@@H]1C4=C(CC[C@@]13C)C(=O)OC4)[C@@H]2O | 23.2% (active) |
| C/C(=C\c1csc(C)n1)[C@H]1C[C@@H]2O[C@@H]2CCC[C@H](C)[C@H](O)[C@@H](C)C(=O)C(C)(C)[C@H](O)CC(=O)O1 | 52.1% (active) |

same assay, conditions: patient-derived ovarian cancer cells, CellTiter-Glo viability, 144 h; at 0.000305 µM; OCI-P5x cells; with rucaparib 20 µM; stronger effect = lower value; 100% = cells with rucaparib alone

| SMILES | viability |
| --- | --- |
| C/C(=C\c1csc(C)n1)[C@H]1C[C@@H]2O[C@]2(C)CCC[C@H](C)[C@H](O)[C@@H](C)C(=O)C(C)(C)[C@H](O)CC(=O)O1 | 57.2% (active) |
| CC(C)[C@@]12O[C@@H]1[C@@H]1O[C@]13[C@]1(O[C@@H]1C[C@@H]1C4=C(CC[C@@]13C)C(=O)OC4)[C@@H]2O | 11.8% (active) |
| C/C(=C\c1csc(C)n1)[C@H]1C[C@@H]2O[C@@H]2CCC[C@H](C)[C@H](O)[C@@H](C)C(=O)C(C)(C)[C@H](O)CC(=O)O1 | 73.7% (active) |
